# PubChem BioAssay (NCATS)
# Inconclusive results are not listed. Active and inactive are the calls of the source. The call rests on the fitted dose curve.
# Assay: Primary qHTS to identify inhibitors of SARS-CoV-2 cell entry (AID 1645846); further: nearly all actives have a fitted effect of over 45% in size
# Conditions: SARS-CoV-2 pseudovirus cell entry assay, luminescence; activity change, negative = inhibition: at 57.1 µM (top of the series) unless noted
# Method in brief: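 Using luciferase-reporting pseudoviruses carrying Wuhan-Hu-1 spike, the screen tracks entry into stably ACE2-expressing cells over 48 hr. Activity is expressed relative to spike particles versus particles lacking any fusion protein.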
# Potency means the concentration at half of the fitted maximal effect.
SMILES,"activity change, negative = inhibition",Potency,outcome
Fc1cccc(-n2cnc3c(NCc4nc5c(F)c(F)ccc5[nH]4)nc(N4CCOCC4)nc32)c1,-62.7%,,
CNC(=O)c1cccc2cc(Oc3ccnc4cc(OCC5(N)CC5)c(OC)cc34)ccc12,-98.2%,,
CN(C)CCNC(=O)NC[C@H]1CC[C@@H]2[C@H](O1)c1cc(C(F)(F)F)ccc1N[C@H]2c1ccccc1,,25.1 µM (active),
CC1=C(CO)C(=O)O[C@@H]([C@@H](C)[C@H]2CC[C@H]3[C@@H]4C[C@H]5O[C@]56[C@@H](O)C=CC(=O)[C@]6(C)[C@H]4CC[C@]23C)C1,,1.26 µM (active),
CC(C)Nc1cc(-c2c[nH]c(C(=O)N[C@H](CO)c3cccc(Cl)c3)c2)c(Cl)cn1,,31.6 µM (active),
Cc1[nH]c2ccccc2c1CCNCc1ccc(/C=C/C(=O)NO)cc1,,,inactive
NC(=O)c1ccc2nc(-c3ccc(C4(N)CCC4)cc3)c(-c3ccccc3)n2n1,,25.1 µM (active),
Cc1c(CN2CCC(Nc3ncnc4sc(CC(F)(F)F)cc34)CC2)ccc2c1cc(C#N)n2Cc1cn[nH]c1,,8.91 µM (active),
COc1ccc(-c2ccc3c(N4CCOC[C@@H]4C)nc(N4CCOC[C@@H]4C)nc3n2)cc1CO,,1 µM (active),
Cc1cc(O)cc2c1[C@]1(C)CC[C@H]3C(C)(C)CCC[C@]3(C)[C@H]1C2,,,inactive [at 5.25 µM]
CC(C)Oc1ccc(-c2nc(-c3cccc4c3CC[C@@H]4NCCO)no2)cc1C#N,,,inactive
Cc1cc(CC(C)CC(C)(C)C)n(O)c(=O)c1 (stereo not drawn),,20 µM (active),
C=CC(=O)Nc1ccc(F)c(-c2ncnc3[nH]cc(C(=O)OCC)c23)c1,,,inactive
